D1 agonist: human D1 receptor agonism | activation, % at 2 µM | AID 504660 | 360,000 compounds, 1% hits | HEK293 T-REx D1 cells, calcium flux, agonist mode; note: 0% is about no effect
Target sequence (P21728 whole entry, looked up): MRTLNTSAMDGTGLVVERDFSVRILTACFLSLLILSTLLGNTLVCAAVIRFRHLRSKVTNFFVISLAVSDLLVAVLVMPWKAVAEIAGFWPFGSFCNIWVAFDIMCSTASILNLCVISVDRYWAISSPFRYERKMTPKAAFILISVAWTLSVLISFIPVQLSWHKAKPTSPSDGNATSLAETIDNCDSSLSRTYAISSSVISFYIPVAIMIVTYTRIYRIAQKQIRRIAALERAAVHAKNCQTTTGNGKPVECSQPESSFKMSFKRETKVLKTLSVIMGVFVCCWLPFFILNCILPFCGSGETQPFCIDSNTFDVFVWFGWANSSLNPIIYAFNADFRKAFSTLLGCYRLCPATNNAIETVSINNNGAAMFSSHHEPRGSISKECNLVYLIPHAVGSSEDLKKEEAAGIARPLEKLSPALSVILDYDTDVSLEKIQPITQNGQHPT
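Agonism was scored from calcium flux recorded over 180 s (1 read/s) after pintool compound addition, following a 10-cycle baseline. Cells were inducible force-coupled HEK293 TREx D1, plated overnight at 30 C and loaded with no-wash calcium dye.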
D1 antagonist: human D1 dopamine receptor antagonism. P21728. HEK293 TREx D1 cells, calcium flux, dopamine EC80; active compounds read low. activity change, negative = inhibition, % at 10 µM. 360,000 compounds, 3.2% hits; in the data active = activity change below about -30%; note: % is set by controls: 0 for no effect and ±100 for the full control effect
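HEK293 T-REx cells expressing inducible, force-coupled D1 receptor; no-wash Ca dye, 30–90 min RT. Cmpd → 180 s read at 1 Hz → EC80 DA → 180 s read.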
TRHR agonist: agonists of human TRH receptor | P34981 | TRHR cells, calcium flux fluo-8, FDSS agonist mode | activation, % at 2 µM | 360,000 compounds, 0.18% hits | AID 493084; note: 0% is about no effect
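Read-out: compound-evoked intracellular calcium rise in TRHR cells, fluo-8 dye, kinetic FDSS fluorescence at 1 s/cycle following a 10-cycle baseline. Cells cultured overnight before dye loading (30 min–1.5 h, RT).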
D1 PAM: potentiators of human D1 dopamine receptor; P21728; potentiation, % at 10 µM; HEK293 TREx D1 cells, calcium flux, dopamine EC20 potentiation; 360,000 compounds, 0.036% hits; AID 504651; in the data active = potentiation above about 30%; note: 0% is about no effect
TRHR enhancer: TRH receptor (human) allosteric enhancement | enhancement, % at 2 µM | 360,000 compounds, 0.66% hits | AID 493056 | TRHR cells, fluo-8 calcium fluorescence, EC20 TRH enhancement; in the data active = enhancement above about 30%; note: 0% is about no effect
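TRHR-expressing cells loaded with fluo-8 calcium dye were read kinetically (ex 480/em 530) during compound addition, then stimulated with an EC20 of TRH (10 nM final). Enhancement of the Gq-mediated intracellular calcium response was scored.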
Active calls of the source: *; / = no result shown. Sampled rows, rich in hits. Any-hit rate of the full collection: about 4.7%. Cut-off read from the data, not from the text of the source, unless noted: active = activation above about 30%; inactive = the rest.

SMILES | D1 agonist | D1 antagonist | TRHR agonist | D1 PAM | TRHR enhancer
CCC(=O)N1CCc2cc(Br)cc(S(=O)(=O)CCC(=O)N(C)c3cccc(C)c3)c21 | 0.0 | 13.9 | -0.6 | -1.6 | -8.8
CN1CCC(N(C)S(=O)(=O)c2ccc(NC(=O)COc3ccc(Cl)cc3)cc2)CC1 | 47.6* | -17.9 | 1.7 | -2.9 | -0.4
COc1cccc(-c2nc(SCC(=O)NCC3CCCO3)c(-c3ccc(Cl)cc3)[nH]2)c1 (stereo not given) | 1.7 | -56.4* | 2.3 | -3.6 | -1.6
Cc1cccc(-c2nc(SCc3cc(=O)c4c(C)cc(C)cc4[nH]3)n[nH]2)c1 | -0.6 | 3.2 | 0.1 | 1.4 | -4.7
CCN1/C(=C/C=C/c2oc3ccc4ccccc4c3[n+]2CC)Oc2ccc3ccccc3c21 | 92.5* | 2.2 | 31.4* | -3.0 | -0.5
Cc1ccc(S(=O)(=O)NNC(=O)C2Cc3c(ccc4ccccc34)O2)cc1 (stereo not given) | 32.6* | -23.1 | 0.0 | -3.5 | -4.0
O=C(Cc1nc2ccccc2[nH]1)N/N=C/c1ccccc1 | 2.9 | 9.0 | 0.5 | -2.3 | -3.1
Cc1ccc(NC(=O)Nc2c(C)n(C)n(-c3ccccc3)c2=O)c(Cl)c1 | 0.3 | 4.1 | -0.3 | 7.3 | 2.1
O=C1/C(=C/c2ccccc2)SC(=S)N1C1CCS(=O)(=O)C1 (stereo not given) | 9.8 | -46.4* | -0.3 | -11.4 | -2.3
Cc1ccc(/C=N/NC(=O)c2nnn(-c3nonc3N)c2-c2cccs2)cc1 | 163.3* | 96.2 | 1.0 | 18.8 | 20.3
O=C(c1ccco1)N(Cc1cccc([N+](=O)[O-])c1)c1ccc(Br)cc1 | 29.8 | -36.1* | -0.2 | -2.0 | 20.6
Cc1cccc(-c2nc(CN3CCCC(C(=O)NC4CCCCCC4)C3)c(C)o2)c1 (stereo not given) | 27.1 | -15.4 | 1.3 | -4.5 | 2.2
Cc1nn(-c2ccccc2)c2c1N(CC(=O)N1CCN(c3ccccc3F)CC1)C(=O)CS2 | 4.9 | -25.7 | -0.5 | -3.9 | -0.4
COc1ccc(CCNC(=O)CCc2c(C)nc3c(-c4ccc(F)cc4)c(C)nn3c2C)cc1OC | 0.4 | 6.5 | -0.6 | -2.6 | 2.6
Cc1cc(=O)n(Cc2ccc(Cl)cc2)c2c1c(C)nn2-c1ccccc1 | 8.5 | 8.3 | -0.7 | 1.9 | -2.0
COc1ccc(-c2[nH]c(-c3ccc(OC)c(OC)c3)nc2SCC(=O)Nc2ccccc2)cc1 | 4.1 | -2.1 | 0.7 | -1.8 | -8.3
CCOc1ccc(NC(=O)C(C)Sc2nnc3cc(C)c4ccccc4n23)cc1 (stereo not given) | -1.7 | -3.7 | -0.2 | 1.1 | -0.1
Cn1nnnc1Sc1ncnc2scc(I)c12 | 0.6 | -23.0 | 1.2 | 8.7 | -0.5
COc1cc(/C=C2/CC/C(=C/c3ccc(O)c(OC)c3)C2=O)ccc1O | 78.3* | -8.1 | 0.0 | 10.8 | -5.2
Cc1nn(S(=O)(=O)c2ccc(C(C)(C)C)cc2)c(C)c1S(=O)(=O)N1CCC(C)CC1 | 0.0 | -9.5 | 0.1 | -1.9 | 1.8
O=C(CNC(=O)c1ccc([N+](=O)[O-])cc1)OC(C(=O)Nc1cc(C(F)(F)F)ccc1Cl)c1ccccc1 (stereo not given) | 5.1 | 33.6 | 1.7 | -1.4 | -5.1
CCOC(=O)c1sc2ccccc2c1S(=O)(=O)Nc1cccc(C(F)(F)F)c1 | 0.9 | -14.5 | 0.0 | -6.2 | -2.5
COc1ccc(N/C(=N/c2nc(C)cc(C)n2)NC(=O)c2ccccc2)cc1 | 0.0 | -59.4* | 0.4 | -13.9 | -5.1
O=c1[nH]c(SCc2ccccc2)nc2c1CCCC2 | 7.6 | -40.8* | -0.4 | -2.7 | -4.2
COC(=O)c1cc(NC(=O)Nc2ccccc2)ccc1Cl | 41.3* | -53.5* | 0.9 | -5.2 | -2.1
SMILES | D1 agonist | D1 antagonist | TRHR agonist | D1 PAM | TRHR enhancer
O=C(Cn1c(=O)n(Cc2nc(-c3ccccc3)no2)c(=O)c2ccccc21)Nc1cccc(Cl)c1 | 7.4 | 3.2 | 0.7 | -0.5 | 0.0
CCOc1ccc(C(=O)Nc2ccc(S(=O)(=O)N3CCN(C)CC3)cc2)cc1 | 9.0 | 0.4 | -0.5 | -18.1 | 5.3
Cc1cccc(CSc2cn(CC(=O)N3CCCCCC3)c3ccccc23)c1 | 10.2 | -22.3 | -2.3 | -6.2 | 4.8
CCCCN(Cc1nc2ccccc2c(=O)[nH]1)C(=O)COc1ccc(F)cc1Cl | -0.9 | -41.7* | 0.7 | -14.8 | -1.0
O=C(c1ccc(-c2cccc(C(F)(F)F)c2)o1)N1CCCCCCC1 | 0.5 | -40.0* | -0.7 | 0.7 | 2.2
CC(C)(C)CN1CCN(Cc2cc3ccccc3[nH]2)CC1CCO (stereo not given) | 2.5 | 16.7 | 0.2 | -7.0 | 1.9
CCN1CCc2c(sc(NC(=O)CSc3ccccc3)c2-c2nc3ccccc3s2)C1 | 403.5* | -24.2 | 147.2* | -4.5 | -19.9
CCCCCCC(C)n1[nH]c(=O)cc1N (stereo not given) | 0.6 | -31.6* | -0.1 | -14.3 | 25.5
CCOC(=O)c1cc(S(=O)(=O)N2CCN(c3ccc(C)cc3C)CC2)[nH]n1 | 8.3 | -17.9 | -0.7 | -3.1 | -1.7
O=C(Nc1cccc(OCc2cc(=O)n3c4c(sc3n2)CCCC4)c1)c1ccc(F)cc1 | -1.3 | -31.0* | -1.7 | -5.8 | 3.5
CCc1ccc(NC(=O)CSc2cn(CC(=O)N3CCOCC3)c3ccccc23)cc1 | 0.8 | -18.5 | 0.0 | -5.6 | -1.7
O=C(NCCc1ccccc1F)C1CCCN1S(=O)(=O)c1ccc2ccccc2c1 (stereo not given) | 40.8* | -52.9* | -0.1 | -15.3 | -0.8
Cc1ccc(CNC(=O)c2sc3nc(-c4ccccc4)cn3c2C)cc1 | 1.1 | -6.2 | 0.7 | -5.5 | -2.0
Cc1nnsc1-c1onc(C)c1C(=O)Nc1cc(Cl)cc(Cl)c1 | 9.2 | -34.5* | 0.4 | -11.8 | -9.2
CSC1=N/C(=C\c2cccnc2)C(=O)N1c1ccccc1 | 3.1 | -43.2* | -0.4 | -9.1 | -1.8
COc1ccc(Cn2c(C(=O)O)c(CNCCc3ccccc3Cl)c3ccc(C)cc32)cc1 | 1.9 | -8.9 | -0.4 | -0.6 | -2.4
Cc1ccccc1C(=O)Nc1cccc(OCc2cc(=O)n3c4c(sc3n2)CCCC4)c1 | 2.7 | -14.6 | -1.4 | -1.8 | 31.8*
FC(F)Sc1ccc(NC(=S)NC2CCCC2)cc1 | 29.7 | -34.2* | 0.8 | -3.5 | -3.2
Cc1ccc(-n2nc3c(c2NC(=O)c2ccc(OC(C)C)cc2)CS(=O)C3)cc1 (stereo not given) | 2.3 | -2.2 | -0.5 | -6.2 | 0.2
Cc1ccc(C(=O)O)cc1NC(=S)NCCc1ccccc1 | -0.7 | 8.1 | 0.9 | 7.0 | 6.0
COc1ccc(OC)c(C2(O)CSC(=Nc3cccnc3)N2Cc2ccco2)c1 (stereo not given) | 1.9 | / | -2.2 | -2.2 | 4.1
COc1ccc(N2CCN(c3oc(-c4ccccc4C)nc3S(=O)(=O)c3ccccc3)CC2)cc1 | -0.6 | 0.6 | -0.4 | -1.1 | 7.6
